# Test results as given in the supplement of paper PMC10849652.
# The full data set covers some 8,800 targets. This sample favours those with a hit. About 0.5% of all pairs of compound and target were hits. Values without a mark were called inactive.
# Assays:
# Test in all cases: log2 fold change, soluble protein after heating vs DMSO (PISA); higher = thermal stabilisation; K562 lysate, 10 uM; active = over 0.2 and 3.5 SD of the protein, either way, in both replicates (recomputed)
# [1] = compound: CCN(CCCOc1ccc2c(Nc3cc(CC(=O)Nc4cccc(F)c4)[nH]n3)ncnc2c1)CCOP(=O)(O)O [barasertib]
# Outline: (§1)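 Pellets of K562 cells were dounce-homogenised in PBS pH 7.4 with 1 mM MgCl2, and the crude extract was held at 1 mg/mL protein for a 30 min treatment with 10 μM compound. Aliquots were heated for 3 min over 48°C-58°C and pooled before NP-40 was added to 0.5% at 4°C. The supernatant from 21,000xg for 90 min was quantified by TMTpro 16plex LC-MS/MS with channel sums equalised. Values are reported from duplicates as log-two fold change in thermal stability relative to solvent controls.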
# [2] = compound: CCn1cc(-c2ccnc3[nH]c(-c4cccc(CN(C)C)c4)cc23)c(-c2ccc(NC(=O)N(C)C)cc2)n1
# Outline: as §1
# [3] = compound: CN1CCC(CNc2ccc3ncc(-c4cccc(OC(F)(F)F)c4)n3n2)CC1
# Outline: as §1
# [4] = compound: CN1CCN(c2nc(C3=C(c4c[nH]c5ccccc45)C(=O)NC3=O)c3ccccc3n2)CC1 [sotrastaurin]
# Outline: as §1
# [5] = compound: CN1CC[C@H](c2c(O)cc(O)c3c(=O)cc(-c4ccccc4Cl)oc23)[C@H](O)C1 [alvocidib]
# Outline: as §1
# [6] = compound: CNC(=O)C1=CC=CC=C1NC2=NC(=NC=C2Cl)NC3=C(C=C(C=C3)N4CCOCC4)OC
# Outline: as §1
# [7] = compound: COc1cc(Nc2ncc3c(n2)-c2ccc(Cl)cc2C(c2c(F)cccc2OC)=NC3)ccc1C(=O)O [alisertib]
# Outline: as §1
# [8] = compound: COc1cc2ncnc(Nc3ccc(F)c(Cl)c3)c2cc1OCCCN1CCOCC1 [gefitinib]
# Outline: as §1
# [9] = compound: CCCS(=O)(=O)Nc1ccc(F)c(C(=O)c2c[nH]c3ncc(Cl)cc23)c1F
# Outline: as §1
# [10] = compound: CC[C@@H]1C(=O)N(C)c2cnc(Nc3ccc(C(=O)NC4CCN(C)CC4)cc3OC)nc2N1C1CCCC1
# Outline: as §1
# [11] = compound: CC[C@@H]1C(=O)N(C)c2cnc(Nc3ccc(C(=O)N[C@H]4CC[C@H](N5CCN(CC6CC6)CC5)CC4)cc3OC)nc2N1C(C)C [volasertib]
# Outline: as §1
# [12] = compound: CCn1c(C(=O)N(C2CC2)C2CC2)cc2c3c(ncn3C)c(Nc3cc(C)n(C)n3)nc21
# Outline: as §1
# [13] = compound: CN1CCN(CCOc2cc(OC3CCOCC3)c3c(Nc4c(Cl)ccc5c4OCO5)ncnc3c2)CC1 [saracatinib]
# Outline: as §1
# [14] = compound: CN1CCc2c(c3ccccc3n2Cc2ccc(C(=O)NO)cc2)C1 [Tubastatin A]
# Outline: as §1
# [15] = compound: CNc1nc(-c2ccc3c(N)n[nH]c3c2)cc(N2C[C@@H](C(=O)NC3CCCCC3)CC[C@H]2C)n1
# Outline: as §1
# [16] = compound: COC(=O)N[C@@H](C)CNc1nccc(-c2cn(C(C)C)nc2-c2cc(Cl)cc(NS(C)(=O)=O)c2F)n1 [encorafenib]
# Outline: as §1
# [17] = compound: COC(=O)[C@H](CCSC)NC(=O)C1=C(C=C(C=C1)NC[C@H](CS)N)C2=CC=CC=C2
# Outline: as §1
# [18] = compound: COc1cc2nc(-c3cc(F)ccc3O)nc(N[C@@H]3CNC[C@H]3C(C)(C)O)c2cc1OC
# Outline: as §1
# [19] = compound: CCCS(=O)(=O)Nc1ccc(F)c(C(=O)c2c[nH]c3ncc(-c4ccc(Cl)cc4)cc23)c1F [vemurafenib]
# Outline: as §1
# [20] = compound: CNC(=O)c1ccc(Nc2ncc(C(F)(F)F)c(NCc3nccnc3N(C)S(C)(=O)=O)n2)cc1 [defactinib]
# Outline: as §1
# Sequence of UniProt Q13487 (Q13487 whole entry, looked up): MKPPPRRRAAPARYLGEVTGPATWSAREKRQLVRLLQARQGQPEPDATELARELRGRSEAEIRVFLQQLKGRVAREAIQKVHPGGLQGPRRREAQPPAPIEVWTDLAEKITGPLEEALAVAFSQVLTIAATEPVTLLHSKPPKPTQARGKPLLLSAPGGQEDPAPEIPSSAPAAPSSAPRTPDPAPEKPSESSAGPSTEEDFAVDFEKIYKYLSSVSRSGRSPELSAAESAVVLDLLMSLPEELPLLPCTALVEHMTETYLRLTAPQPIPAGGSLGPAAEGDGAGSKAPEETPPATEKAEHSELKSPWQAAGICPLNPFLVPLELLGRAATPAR
# Sequence of UniProt Q9P289 (Q9P289 whole entry, looked up): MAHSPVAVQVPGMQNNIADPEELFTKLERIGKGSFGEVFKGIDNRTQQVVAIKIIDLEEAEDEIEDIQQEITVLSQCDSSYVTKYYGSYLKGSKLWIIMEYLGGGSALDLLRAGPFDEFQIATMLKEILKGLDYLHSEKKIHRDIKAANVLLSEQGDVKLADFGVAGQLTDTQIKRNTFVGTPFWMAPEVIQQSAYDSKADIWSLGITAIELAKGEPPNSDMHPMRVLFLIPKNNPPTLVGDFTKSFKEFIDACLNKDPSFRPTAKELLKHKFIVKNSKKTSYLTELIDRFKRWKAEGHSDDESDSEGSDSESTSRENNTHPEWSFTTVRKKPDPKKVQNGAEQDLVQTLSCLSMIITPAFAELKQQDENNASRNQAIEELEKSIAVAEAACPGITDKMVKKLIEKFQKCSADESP
# Sequence of UniProt O60906 (O60906 whole entry, looked up): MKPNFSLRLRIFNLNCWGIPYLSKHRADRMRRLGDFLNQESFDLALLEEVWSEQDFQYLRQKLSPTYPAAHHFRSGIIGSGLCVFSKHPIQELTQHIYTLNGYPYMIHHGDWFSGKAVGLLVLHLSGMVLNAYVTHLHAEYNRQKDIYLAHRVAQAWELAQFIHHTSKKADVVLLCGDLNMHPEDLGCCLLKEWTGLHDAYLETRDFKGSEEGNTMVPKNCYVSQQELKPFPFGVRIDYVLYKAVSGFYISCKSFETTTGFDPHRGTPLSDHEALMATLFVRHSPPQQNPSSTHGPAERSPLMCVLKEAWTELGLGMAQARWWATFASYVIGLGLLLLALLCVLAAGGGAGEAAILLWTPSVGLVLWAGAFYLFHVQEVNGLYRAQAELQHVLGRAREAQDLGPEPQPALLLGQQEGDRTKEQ
# Sequence of UniProt Q9Y2D2 (Q9Y2D2 whole entry, looked up): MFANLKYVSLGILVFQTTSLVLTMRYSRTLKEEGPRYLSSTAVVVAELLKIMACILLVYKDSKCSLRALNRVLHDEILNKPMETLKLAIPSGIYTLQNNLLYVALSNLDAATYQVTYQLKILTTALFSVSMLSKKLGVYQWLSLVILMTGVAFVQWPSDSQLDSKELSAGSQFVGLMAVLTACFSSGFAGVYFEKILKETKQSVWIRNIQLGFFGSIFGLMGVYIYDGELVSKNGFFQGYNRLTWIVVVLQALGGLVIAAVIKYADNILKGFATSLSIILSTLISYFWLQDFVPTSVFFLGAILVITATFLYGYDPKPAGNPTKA
# Sequence of UniProt Q8IVJ1 (Q8IVJ1 whole entry, looked up): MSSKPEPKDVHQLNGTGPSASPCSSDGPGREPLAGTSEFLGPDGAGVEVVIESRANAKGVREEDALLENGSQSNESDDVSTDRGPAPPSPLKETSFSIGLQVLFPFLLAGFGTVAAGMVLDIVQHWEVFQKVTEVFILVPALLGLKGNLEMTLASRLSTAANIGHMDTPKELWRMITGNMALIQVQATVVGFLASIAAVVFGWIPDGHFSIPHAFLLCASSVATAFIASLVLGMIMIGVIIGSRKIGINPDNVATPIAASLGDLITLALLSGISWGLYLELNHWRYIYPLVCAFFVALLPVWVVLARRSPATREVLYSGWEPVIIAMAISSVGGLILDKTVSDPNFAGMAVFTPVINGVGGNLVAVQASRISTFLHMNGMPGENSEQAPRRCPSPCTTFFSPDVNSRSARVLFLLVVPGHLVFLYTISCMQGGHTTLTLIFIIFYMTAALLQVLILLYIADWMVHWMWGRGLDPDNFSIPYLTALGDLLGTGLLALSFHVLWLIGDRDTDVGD
# Sequence of UniProt Q96CQ1 (Q96CQ1 whole entry, looked up): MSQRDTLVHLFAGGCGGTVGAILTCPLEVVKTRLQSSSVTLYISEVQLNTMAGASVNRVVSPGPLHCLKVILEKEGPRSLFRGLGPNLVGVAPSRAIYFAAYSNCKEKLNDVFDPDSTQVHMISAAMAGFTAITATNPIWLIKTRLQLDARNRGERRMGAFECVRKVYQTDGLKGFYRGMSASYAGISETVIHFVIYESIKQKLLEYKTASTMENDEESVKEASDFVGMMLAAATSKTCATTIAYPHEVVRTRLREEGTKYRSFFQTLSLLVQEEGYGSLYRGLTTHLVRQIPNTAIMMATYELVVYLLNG
# Sequence of UniProt Q9UHW9 (Q9UHW9 whole entry, looked up): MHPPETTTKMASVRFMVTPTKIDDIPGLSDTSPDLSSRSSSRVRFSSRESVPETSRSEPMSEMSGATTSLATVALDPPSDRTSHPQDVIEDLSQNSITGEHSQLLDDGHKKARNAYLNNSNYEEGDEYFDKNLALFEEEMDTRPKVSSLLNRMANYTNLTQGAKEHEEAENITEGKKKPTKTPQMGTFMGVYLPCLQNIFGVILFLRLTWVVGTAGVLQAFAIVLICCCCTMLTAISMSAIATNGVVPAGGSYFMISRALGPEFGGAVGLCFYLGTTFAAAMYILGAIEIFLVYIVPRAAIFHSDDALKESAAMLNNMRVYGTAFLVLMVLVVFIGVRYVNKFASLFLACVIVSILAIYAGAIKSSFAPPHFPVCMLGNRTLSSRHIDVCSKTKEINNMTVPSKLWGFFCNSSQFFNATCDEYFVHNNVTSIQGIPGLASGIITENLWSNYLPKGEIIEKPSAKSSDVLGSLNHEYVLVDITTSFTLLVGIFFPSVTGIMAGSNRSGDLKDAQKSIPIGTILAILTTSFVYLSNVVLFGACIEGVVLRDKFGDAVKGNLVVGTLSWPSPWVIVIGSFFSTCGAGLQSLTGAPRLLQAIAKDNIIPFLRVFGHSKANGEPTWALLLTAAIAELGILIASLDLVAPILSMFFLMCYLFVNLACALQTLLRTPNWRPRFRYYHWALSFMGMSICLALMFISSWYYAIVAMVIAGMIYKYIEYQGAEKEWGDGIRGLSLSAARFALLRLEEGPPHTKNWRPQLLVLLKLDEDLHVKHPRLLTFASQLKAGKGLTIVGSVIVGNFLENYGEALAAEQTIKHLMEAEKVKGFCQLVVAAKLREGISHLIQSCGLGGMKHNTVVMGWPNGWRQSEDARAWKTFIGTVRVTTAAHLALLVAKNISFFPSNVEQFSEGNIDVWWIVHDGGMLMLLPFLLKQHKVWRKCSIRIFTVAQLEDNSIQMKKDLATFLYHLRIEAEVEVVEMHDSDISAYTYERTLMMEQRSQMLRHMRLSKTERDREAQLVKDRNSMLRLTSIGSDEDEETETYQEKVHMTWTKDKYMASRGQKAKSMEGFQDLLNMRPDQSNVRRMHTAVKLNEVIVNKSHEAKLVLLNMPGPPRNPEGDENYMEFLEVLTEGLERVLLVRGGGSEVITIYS
# Sequence of UniProt O95391 (O95391 whole entry, looked up): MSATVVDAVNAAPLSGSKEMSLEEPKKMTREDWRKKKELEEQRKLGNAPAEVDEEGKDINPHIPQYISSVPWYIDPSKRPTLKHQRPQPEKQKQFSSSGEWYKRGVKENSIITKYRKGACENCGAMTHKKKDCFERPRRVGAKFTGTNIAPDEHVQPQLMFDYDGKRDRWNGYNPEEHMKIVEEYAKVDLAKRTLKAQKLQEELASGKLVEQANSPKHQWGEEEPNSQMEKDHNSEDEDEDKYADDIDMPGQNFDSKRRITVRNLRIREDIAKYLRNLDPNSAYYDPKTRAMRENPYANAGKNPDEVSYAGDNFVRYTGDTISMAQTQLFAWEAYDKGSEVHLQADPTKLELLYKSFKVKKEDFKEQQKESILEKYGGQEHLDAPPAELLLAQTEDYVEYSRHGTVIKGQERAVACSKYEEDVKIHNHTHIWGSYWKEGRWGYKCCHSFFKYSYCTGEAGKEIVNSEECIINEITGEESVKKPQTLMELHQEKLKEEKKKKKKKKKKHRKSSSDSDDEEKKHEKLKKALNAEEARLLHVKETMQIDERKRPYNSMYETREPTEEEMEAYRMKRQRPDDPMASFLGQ
# Sequence of UniProt Q96BD0 (Q96BD0 whole entry, looked up): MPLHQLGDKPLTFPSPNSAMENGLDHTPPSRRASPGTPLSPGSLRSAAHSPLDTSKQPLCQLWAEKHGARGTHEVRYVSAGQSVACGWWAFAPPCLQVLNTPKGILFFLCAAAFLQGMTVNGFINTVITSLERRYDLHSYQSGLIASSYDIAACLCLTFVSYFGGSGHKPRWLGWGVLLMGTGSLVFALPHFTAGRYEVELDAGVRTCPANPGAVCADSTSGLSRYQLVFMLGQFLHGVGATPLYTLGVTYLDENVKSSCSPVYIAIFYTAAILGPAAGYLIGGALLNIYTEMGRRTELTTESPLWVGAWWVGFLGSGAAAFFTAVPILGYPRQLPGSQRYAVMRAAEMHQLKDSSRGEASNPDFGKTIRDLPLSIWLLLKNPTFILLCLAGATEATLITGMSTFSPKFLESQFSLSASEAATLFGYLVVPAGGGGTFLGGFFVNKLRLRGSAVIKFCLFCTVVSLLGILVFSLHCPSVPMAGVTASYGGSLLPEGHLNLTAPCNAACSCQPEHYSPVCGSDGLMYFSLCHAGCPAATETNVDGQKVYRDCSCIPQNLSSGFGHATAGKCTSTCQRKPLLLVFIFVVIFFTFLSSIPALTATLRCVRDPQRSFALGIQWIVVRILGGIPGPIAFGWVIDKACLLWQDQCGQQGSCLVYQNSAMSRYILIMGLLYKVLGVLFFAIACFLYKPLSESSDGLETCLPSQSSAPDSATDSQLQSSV
# Sequence of UniProt O00161 (O00161 whole entry, looked up): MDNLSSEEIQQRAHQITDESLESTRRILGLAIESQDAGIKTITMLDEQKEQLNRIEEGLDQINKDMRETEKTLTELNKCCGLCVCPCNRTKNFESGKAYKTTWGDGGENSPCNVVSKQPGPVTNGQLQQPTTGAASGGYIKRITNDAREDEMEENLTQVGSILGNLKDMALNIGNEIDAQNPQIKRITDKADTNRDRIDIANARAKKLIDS
Target,log2 fold change [1],log2 fold change [2],log2 fold change [3],log2 fold change [4],log2 fold change [5],log2 fold change [6],log2 fold change [7],log2 fold change [8],log2 fold change [9],log2 fold change [10],log2 fold change [11],log2 fold change [12],log2 fold change [13],log2 fold change [14],log2 fold change [15],log2 fold change [16],log2 fold change [17],log2 fold change [18],log2 fold change [19],log2 fold change [20]
STAU1 isoform 3 (UniProt O95793),0.014,-0.166,-0.016,0.092,-0.06,-0.044,-0.068,0.03,–,–,–,–,–,–,–,–,–,–,–,–
SMPD2 (UniProt O60906),–,-0.003,-0.104,–,-0.043,-0.787,–,–,0.179,0.051,0.032,-0.017,0.018,0.088,-0.034,0.09,-0.22,-0.074,–,–
STK17A (UniProt Q9UEE5),–,0.164,-0.109,–,0.182,–,-0.291,-0.141,–,–,–,–,–,–,–,–,–,–,–,–
SLC35A3 isoform 2 (UniProt Q9Y2D2),–,-1.1 (active),0.336,-0.026,-0.406,0.016,0.069,0.198,-0.031,0.056,0.005,-0.374,–,-0.079,–,0.067,-0.019,-0.019,-0.024,0.069
SNAPC2 (UniProt Q13487),-0.211,0.039,0.048,0.154,-0.034,-0.005,0.014,-0.044,–,–,–,0.04,0.038,-0.117,-0.175,–,–,–,–,–
STK17B (UniProt O94768),–,–,–,0.057,–,0.082,0.066,0.094,–,–,–,-0.451,-0.002,-0.466,0.642,–,–,–,–,–
TARDBP (UniProt K7EN94),–,–,–,–,–,–,–,–,–,-0.039,–,–,–,–,–,0.224,0.04,–,0.008,-0.197
STK26 isoform 3 (UniProt Q9P289),–,–,–,-0.119,–,–,–,–,–,0.189,–,–,-0.046,–,0.058,0.034,0.001,–,–,–
SPAG1 (UniProt Q07617),0.018,–,–,-0.02,–,–,–,–,0.028,–,-0.137,0.083,–,0.071,–,–,–,-0.03,0.041,-0.014
SLU7 (UniProt O95391),-0.07,-0.188,0.166,-0.027,-0.086,-0.065,0.002,0.026,–,0.062,–,-0.004,0.093,-0.042,-0.006,0.071,0.021,–,-0.043,0.016
TAOK2 isoform 2 (UniProt Q9UL54),–,–,–,–,–,–,-0.046,-0.202,–,–,–,–,–,–,–,–,–,–,–,–
SLC12A6 isoform 2 (UniProt Q9UHW9),–,–,–,0.057,–,-0.149,–,–,0.009,0.053,-0.178,-0.021,0.042,-0.013,-0.008,0.031,0.075,-0.106,–,–
SNRPD2 (UniProt K7EJB5),–,–,–,0.112,–,-0.057,0.103,0.107,-0.029,-0.085,0.026,0.112,-0.049,-0.001,0.054,-0.069,0.047,0.025,0.061,-0.074
SNAP23 isoform 2 (UniProt O00161),–,0.123,-0.061,–,-0.323,0.029,-0.15,0.016,0.09,0.052,0.003,-0.029,–,-0.202,–,-0.295,0.071,-0.152,0.172,-0.118
SMARCA4 isoform 4 (UniProt P51532),–,-0.086,0.057,0.325,0.078,-0.008,-0.046,-0.116,-0.047,0.049,0.043,-0.192,0.119,0.106,0.024,-0.315,0.04,-0.038,–,–
SLC39A13 (UniProt Q96H72),–,–,–,–,–,-0.058,–,–,–,–,–,0.035,–,-0.125,–,–,–,–,–,–
STK38L (UniProt Q9Y2H1),–,–,–,-0.01,–,0.647 (active),0.06,-0.049,–,-0.105,–,-0.047,-0.058,-0.063,0.06,-0.036,0.193,–,–,–
SLC25A36 (UniProt Q96CQ1),–,-0.016,0.035,-0.055,0.024,0.048,0.04,0.025,0.007,0.113,-0.045,0.039,-0.001,-0.047,0.029,0.041,0,0.049,-0.272,0.068
SZT2 (UniProt Q5T011),0.313,0.035,0.094,–,-0.169,-0.002,-0.193,0.094,-0.032,0.293,-0.095,0.006,-0.073,0.012,0.109,-0.011,-0.105,-0.031,–,–
SLCO4A1 (UniProt Q96BD0),0.037,-0.015,0.042,–,-0.129,–,-0.041,-0.001,–,–,–,–,–,–,–,–,–,–,–,–
SRC isoform 2 (UniProt P12931),0.133,0.184,-0.121,–,-0.035,0.118,–,–,0.166,0.045,-0.039,-0.024,–,0.133,-0.031,-0.171,0.399,0,–,–
SLC41A1 (UniProt Q8IVJ1),–,0.083,0.06,0.082,-0.213,0.043,0.024,0.153,0.021,0.085,-0.084,0.035,–,0.055,–,0.071,-0.031,0.014,–,–
SHC1 (UniProt P29353),–,-0.2,-0.114,–,0.144,–,–,–,–,–,–,–,–,–,–,–,–,–,–,–
SLC40A1 (UniProt Q9NP59),–,-0.491 (active),0.067,0.026,0.002,-0.05,0.018,-0.01,-0.037,0.123,0.037,-0.106,0,0.145,-0.029,0.013,-0.072,0.039,0.01,0.087
STAR (UniProt P49675),–,0.043,-0.03,0.061,-0.024,0.073,0.133,-0.056,–,0.074,–,0.008,0.006,0.448 (active),0.005,-0.052,0.063,–,0.02,0.034
TAF11 (UniProt Q15544),–,-0.028,0.086,0.026,-0.015,–,-0.053,0.064,0.166,0.14,0.037,0.086,-0.021,0.014,0.137,-0.155,0.398 (active),0.048,-0.055,-0.151
